In the library only some 7.9% were active in any assay of this set; here they are far more common.
KB-V1 cytotox = KB-V1 MDR subline cytotoxicity. KB-V1 MDR cells viability, CellTiter-Glo, 72 h. Potency, µM (titrated, usually from 46.1 µM), actives largely listed as cytotoxic. 3.4% of 400,000 active; note: % is set by controls: 0 for no effect and ±100 for the full control effect; nearly all actives have a fitted effect of over 60% in size
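Following 72 h at 37 degrees C with compound, KB-V1 cell viability was read by CellTiter-Glo luminescence, medium being phenol-red-free DMEM plus 10% FBS; concentration-response parameters came from normalized, curve-fitted qHTS data.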
HT1080NT lethal = kills 2HG-producing HT-1080-NT fibrosarcoma cells. AID 686970. Potency, µM (highest dose often 46.1 µM), for the others: at the top dose activity, negative = less viability, hits mostly cytotoxic. HT-1080-NT fibrosarcoma viability, CellTiter-Glo ATP luminescence, 48 h. 1.6% of 360,000 active;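 note: NT is the 2HG producing partner of a matched IDH1 knockdown line; 0% = DMSO-treated cells and -100% = media-only wells without cells; nearly all actives have a fitted effect of over 55% in size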
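Luminescent CellTiter-Glo readout after 48 hours of compound exposure at 37 degrees C defined viability of HT-1080-NT cells. Activity was normalized to DMSO wells and cell-free media wells; concentration-response curves were fitted and assigned curve classes.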
KB-3-1 cytotox = kills parental KB-3-1 adenocarcinoma cells | KB-3-1 viability, CellTiter-Glo ATP luminescence, 72 h | Potency, µM (highest dose often 46.1 µM), actives largely listed as cytotoxic | 1.4% of 400,000 active; note: % is set by controls: 0 for no effect and ±100 for the full control effect; nearly all actives have a fitted effect of over 60% in size
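72 h, 37 °C compound treatment of KB-3-1 parental cells; CellTiter-Glo added, 10 min, luminescence read. Data corrected against DMSO-only plates and normalized before curve fitting.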
MCF10A rereplic = DNA re-replication induction in MCF 10a cells; MCF 10A DNA re-replication, Hoechst nuclear intensity, 48 h; Potency, µM (doses to about 46.1 µM), inactives show at the highest dose activity, positive = re-replication, usual class: activators; 2.9% of 350,000 active; AID 624296; note: % of control where 0% means no effect; nearly all actives have a fitted effect of over 50% in size
SW480 rereplic = induces DNA re-replication in SW480 colon adenocarcinoma cells; 1.8% of 340,000 active; Potency, µM (doses to about 46.1 µM), for the others: top-dose re-replication activation, actives largely listed as activators; AID 624297; SW480 DNA re-replication, Hoechst DNA content imaging, 48 h; note: % of control where 0% means no effect; nearly all actives have a fitted effect of over 55% in size
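Compounds, transferred as 23 nL by pin tool, were incubated with cells for 48 hr; DNA content per nucleus was then quantified by Hoechst staining and fluorescence plate imaging.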
HT1080 IDH1KD tx = kills HT-1080 cells with IDH1 knockdown | AID 686971 | 2% of 360,000 active | Potency, µM (doses to about 46.1 µM), without a hit: at the highest dose activity, negative = toxicity, most hits filed as cytotoxic | HT-1080 IDH1 knockdown viability, ATP luminescence, 48 h;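 note: 0% = DMSO wells and -100% = cell-free medium wells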
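Knockdown cells (IDH1KD HT-1080) received compounds 2 h after plating at 750 cells/well and were kept 48 h at 37 °C in 5% FBS RPMI. A CellTiter-Glo luminescence read gave % activity for curve fitting.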
An asterisk follows results filed as active; i = inactive; ? = inconclusive; nt = no result shown; ! = a repeat was not active; [ ] = another dose, or the depositor's remark. Calls come from the whole dose curve; as a rule, active = well fitted curve in the direction sought with a large enough effect; inconclusive = small, poorly fitted or top-dose-only effect, or another doubt; inactive = no such curve, though single readings can be large; an effect the other way counts as inactive or inconclusive. Potency is the fitted concentration of half-maximal effect.

SMILES | KB-V1 cytotox | HT1080NT lethal | KB-3-1 cytotox | MCF10A rereplic | SW480 rereplic | HT1080 IDH1KD tx
Cc1cc2cc(CN(Cc3ccco3)S(=O)(=O)c3c(C)ccc4nsnc34)c(=O)[nH]c2cc1C | 1.6µM* | ? | 3.3µM* | ? | ? | ?
S=C1Cc2ccccc2C(c2ccc(Cl)cc2)N1 (centres undefined) | i | -11% | i | 16µM* | ? | -23%
Cc1ccc(S(=O)(=O)N2CCCCC2CCNC(=O)C(=O)NCc2cccnc2)cc1 (centres undefined) | ? | ? | 8.2µM* | ? | 16µM* | ?
CCOC(=O)c1sc(=S)n(Cc2ccccc2)c1C | i | -5% | i | 0% | -2% | -16%
COc1ccc(OC)c(C2CC(=O)c3c([nH]c(C(=O)OCC4CCCCC4)c3C)C2)c1 (centres undefined) | i | nt | i | nt | nt | nt
CCSc1nnc2c(n1)OC(c1cc(OC)c(OC)c(OC)c1)Nc1ccccc1-2 (centres undefined) | i | nt | i | nt | nt | nt
COc1ccc(Cl)c(N2CCN(CCCNC(=O)Nc3ccc(C)cc3)CC2)c1 | i | ? | 23µM* | 30% | ? | ?
CCN1CCN(C(c2cccs2)C(C)NS(=O)(=O)c2ccc(Br)cc2)CC1 (centres undefined) | 23µM* | 0% | i | 11% | -7% | -1%
CC(=O)OCC(=O)Nc1cc(S(=O)(=O)N2CCCCCC2)ccc1Cl | i | 8% | i | -5% | 13% | 3%
O=C1CN(C(=O)/C=C/c2cccc(Cl)c2)c2ccccc2N1 | i | -17% | i | ? | -4% | -12%
CCN1C(=O)[C@H]2[C@@H](c3ccc(C)cc3)N[C@]3(CCCN(Cc4ccc(F)cc4)C3=O)[C@H]2C1=O | i | 0% | i | nt | nt | 1%
CCOC(=O)c1ccccc1NS(=O)(=O)c1ccc(C)cc1 | ? | -25% | 26µM* | ? | ? | ?
CCc1ccc(C2C(C#N)=C(N)C(C#N)(C#N)C3=CCC(C(C)(C)C)CC32)cc1 (centres undefined) | ? | -12% | ? | 15µM* | 8.2µM* | -25%
COc1cc(/C=C/C(=O)NCCn2c(C)cc3ccccc32)cc(OC)c1OC | ? | -11% | ? | -4% | -5% | -8%
Cc1ccc2nc(N/N=C\c3ccc([N+](=O)[O-])o3)nc(-c3ccccc3)c2c1 | 18µM* | ? | 26µM* | ? | ? | 10%
CCN(CC)S(=O)(=O)c1cc(NC(=O)C2Cc3ccccc3C(=O)O2)ccc1C (centres undefined) | i | -4% | i | 13% | 1% | -3%
N#Cc1cc(Oc2cccc3cccnc23)c(-n2nnc3ccccc32)cc1C#N | ? | 5.6µM* | ? | 14µM* | ? | 6.3µM*
O=C(Nc1cccc([N+](=O)[O-])c1)c1cc2ccccc2cc1O | ? | 3.7µM* | 13µM* | ? | ? | 3.7µM*
COc1ccc(CN2C(=O)c3cccnc3C2=O)cc1S(=O)(=O)N1CC(C)CC(C)C1 (centres undefined) | i | 4% | i | -1% | -14% | 0%
Cc1ccc(C(=O)CCC(=O)Nc2ccccc2C)c(C)c1 | i | 14% | i | -1% | 3% | 10%
COc1ccc(Cn2c(C3CC3)nc3ccc(NC(=O)c4cccnc4)cc3c2=O)cc1 | ? | 10µM* | 5.8µM* | 1% | ? | 10µM*
CCc1ccc(NC(=O)c2cc(=O)c3ccc(C)c(C)c3o2)cc1 | 5.8µM* | nt | i | nt | nt | nt
ON=C1c2cc(OCCN3CCCCC3)ccc2-c2ccc(OCCN3CCCCC3)cc21 | ? | 21µM* | ? | 1% | 1%[9.22 µM] | 23µM*
CSc1ccc(/C=N/n2c(Cc3ccc(Br)cc3)n[nH]c2=S)cc1 | i | -20% | i | 28% | ? | -5%
Oc1ccc(Br)cc1-c1ccnn1-c1ccccc1 | ? | ? | ? | 7.3µM* | ? | 7.3µM*
SMILES | KB-V1 cytotox | HT1080NT lethal | KB-3-1 cytotox | MCF10A rereplic | SW480 rereplic | HT1080 IDH1KD tx
CN(Cc1ccccc1)C(=O)CCC1CCN(C(=O)c2ccccc2C(F)(F)F)CC1 | ? | 30% | i | -11% | -6% | -4%
COc1ccc(C(=O)C(CCC(CNC(C)(C)C)C(=O)c2ccc(OC)cc2)CNC(C)(C)C)cc1 (centres undefined) | ? | ? | ? | 5.8µM* | 2.9µM* | 4.6µM*
CCSC1=C(C#N)C2(CCCCC2)C(C#N)=C(N)N1 | ? | -17% | ? | 3% | -6% | -7%[9.24 µM]
CCOC(=O)c1[nH]c2ccccc2c1NC(=O)c1ccc2c(c1)OCO2 | i | -11% | i | 7% | -4% | -19%
CCN1CCN(c2ccc(S(=O)(=O)N3CCCCC3)cc2NC(=O)c2ccc([N+](=O)[O-])o2)CC1 | ? | -1% | ? | ? | 7.3µM* | 2%
CC(=O)N1CCN(S(=O)(=O)c2cccc(C(=O)OCC(=O)N(Cc3ccccc3)C(C)(C)C)c2)CC1 | i | 0% | i | 7.3µM* | -9% | 3%
O=C(CSc1nnc(Cn2c(=O)sc3ccccc32)n1CCc1ccccc1)N1CCOCC1 | 18µM* | 22% | i | 15% | 1% | -1%
CCCCOC(=O)CSC1=C(C#N)C(c2cccnc2)C(C(=O)OCC)=C(c2ccccc2)N1 (centres undefined) | i | -3% | i | 18µM* | 23µM* | -5%
CC(=O)NC1CC2CCCC(C1)N2C(=O)Nc1cccc(C(C)=O)c1 (centres undefined) | i | 5% | i | -2% | -10% | -2%
CCN(CC)S(=O)(=O)c1cccc(C(=O)OCC(=O)C23CC4CC(CC(C4)C2)C3)c1 | 15µM* | 2% | ? | 15% | 6% | 1%
O=C(OCC(=O)N1CCOCC1)C(c1ccccc1)c1ccccc1 | 21µM* | 5% | i | 9% | ? | 4%
COc1cccc2c1C(=O)c1c(O)c3c(c(O)c1C2=O)CC(O)(C(C)=O)CC3OC1CC(O)C(O)C(C)O1 (centres undefined) | ? | ? | ? | -6% | ? | 23µM*
CN(Cc1ccccc1O)CC1CCCN(CCc2ccc(Cl)cc2)C1 (centres undefined) | ? | ? | i | ? | 1% | ?
CC(=O)c1c(-c2ccccc2)[nH]c2ccccc12 | 7.3µM* | ? | ? | 16µM* | ? | ?
CS(=O)(=O)Nc1ccc(C2=NN(C(=O)c3ccco3)C(c3ccco3)C2)cc1 (centres undefined) | i | -21% | ? | 17% | ? | ?
Cc1ccc(NC(=O)C[n+]2cc(-c3ccccc3)n3c2CCC3)cc1 | i | 9% | ? | 7% | -17% | -11%
CCOc1ccc(-c2nnn(CC(=O)NCc3ccco3)n2)cc1OCC | i | 12% | i | -8% | -3% | 8%
CC(=O)N1c2ccccc2CC1C(=O)N1CCN(c2ccccc2F)CC1 (centres undefined) | i | nt | i | nt | nt | nt

Compound activity deposited in PubChem BioAssay by National Center for Advancing Translational Sciences (NCATS).
